Measurements: PubChem BioAssay
Active and inactive are the calls of the source.

How the values were obtained:
Albumin (Bos taurus) = Albumin (Bos taurus) (UniProt P02769); test: compounds binding labelled BSA control protein – biochemical, small-molecule microarray, Alexa647 label, 635/667 nm fluorescence, artefact control for SMM control protein annotation, profiling panel (AID 1118); conditions: BSA-A647 binding, fluorescence 635 nm, higher = more signal;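 note: score merges 667 nm emission intensity and signal-to-noise per printed compound spot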
[1] = probe aXIP binding to arrayed compounds – biochemical, NeuroSMM set, 635/667 nm fluorescence, primary screen (AID 1119); conditions: small-molecule microarray, higher = more signal, called active from +8 up or from −8 down;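 note: probe is the protein aXip251-270 applied at 1 µg/mL to compound-printed slides; binding of probe to printed compounds measured as 667 nm fluorescence plus signal to noise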
[2] = probe aNOTCH3 binding on compound microarray – biochemical, small-molecule microarray, 635/667 nm fluorescence, primary screen (AID 1120); conditions: higher = more signal;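 note: probe is a biotin-tagged antibody raised against NOTCH3 rather than NOTCH3 protein; score merges spot fluorescence near 667 nm with spot signal to noise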
[3] = probe aNOTCH2 binding on compound microarray – biochemical, small-molecule microarray, 635/667 nm fluorescence, primary screen (AID 1121); conditions: higher = more signal;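 note: score merges feature fluorescence read at 667 nm with its signal to noise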
[4] = molecular target: Carbonic anhydrase 2 (Homo sapiens) (UniProt P00918); test: compounds binding carbonic anhydrase 2 – biochemical, small-molecule microarray, Alexa647-labelled CAII, profiling panel (AID 1122); conditions: CAII-A647 binding fluorescence, higher = more signal
[5] = COS7 lysate on small-molecule microarray, probe aHis, 635 nm (AID 1123); conditions: COS7 cell lysate, fluorescence, higher = more signal;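 note: z-score combines 667nm fluorescence intensity with signal-to-noise per printed compound spot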
[6] = probe aLAP1 signal on lysate-treated microarray – cell lysate, small-molecule microarray, COS7 lysate, primary screen (AID 1124); conditions: probe aLAP1, fluorescence, higher = more signal;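 note: lysate comes from COS7 cells expressing LAP1 and is applied at 0.3 µg/mL; score merges spot fluorescence near 667 nm with signal-to-noise over triplicate slides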
Sam68 (KHDRBS1) = test: compounds binding KHDRBS1 protein – biochemical, small-molecule microarray, 635 nm fluorescence, primary screen (AID 1125); conditions: higher = more signal;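 note: score merges 667 nm channel intensity with signal to noise over triplicate slides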
[7] = system: Chordin-like protein 2 (CHRDL2); test: compounds binding chordin-like 2 – biochemical, small-molecule microarray, 635 nm fluorescence, primary screen (AID 1126); conditions: fluorescence 635 nm, higher = more signal;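 note: printed compound slides probed with Chrdl2 protein at 4 µg/mL for 1 h at 4 C; score merges 667 nm emission intensity with signal to noise over three replicate slides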
[8] = molecular target: Concanavalin-A (Canavalia ensiformis) (UniProt P02866); test: compounds binding concanavalin A lectin – biochemical, small-molecule microarray, Alexa647 label, 635 nm, artefact control for SMM control protein annotation, primary screen (AID 1127); conditions: ConA-A647 binding fluorescence, higher = more signal;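 note: z combines 667 nm emission intensity with signal-to-noise across three replicate slides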
[9] = compounds binding Alexa647 anti-His antibody – biochemical, small-molecule microarray, 635 nm fluorescence, artefact control for SMM control protein annotation, primary screen (AID 1128); conditions: higher = more signal;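 note: score merges feature fluorescence with signal-to-noise for each printed compound spot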
[10] = system: Human papillomavirus type 1a E7 protein (residues 1-88); test: HPV1a E7 small-molecule binders, primary screen, biochemical, small-molecule microarray, residues 1-88, 635 nm (AID 1129); conditions: small-molecule microarray binding, fluorescence 635 nm; higher = more signal
[11] = molecular target: Focal adhesion kinase 1 (Homo sapiens) (UniProt Q05397); test: PTK2 protein binding on printed compound slides – biochemical, small-molecule microarray, 635/667 nm fluorescence, BSA, DTT, primary screen (AID 1130); conditions: 635 nm fluorescence, higher = more signal;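 note: composite of spot emission at 667 nm and signal to noise over triplicate slides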
[12] = system: Fibrinogen (Alexa647-labelled); test: Alexa647-fibrinogen binding to printed small molecules – biochemical, small-molecule microarray, 635/667 nm fluorescence, artefact control for SMM control-protein annotation, profiling panel (AID 1131); conditions: fibrinogen-A647 binding fluorescence, higher = more signal;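 note: z-score merges 667 nm fluorescence with per-spot signal-to-noise over triplicate slides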
[13] = molecular target: Follistatin (Homo sapiens) (UniProt P19883); test: FST protein binding to printed compounds – biochemical, small-molecule microarray, 635/667 nm fluorescence, primary screen (AID 1132); conditions: 635 nm fluorescence, higher = more signal
[14] = molecular target: Fibroblast growth factor 2 (Homo sapiens) (UniProt P09038); test: basic fibroblast growth factor binding to printed compounds – biochemical, small-molecule microarray, 635/667 nm fluorescence, primary screen (AID 1133); conditions: FGF2, fluorescence 635/667, higher = more signal
[15] = JC-1 mitochondrial potential readout, lung cancer cells – cell-based, A549, JC-1 fluorescence, basal, 24 h, 100 nL, profiling panel (AID 1138); conditions: higher = more signal;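 note: A549 lung adenocarcinoma cells under basal conditions with no added stimulus; test concentration not given here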
Lefty1 = Lefty1 protein binding to printed compounds – biochemical, small-molecule microarray, 635/667 nm fluorescence, primary screen (AID 1139); conditions: fluorescence 635/667, higher = more signal
[16] = system: wheat germ agglutinin (Triticum aestivum), Alexa647-labelled; test: Alexa647-WGA lectin binding to printed small molecules – biochemical, small-molecule microarray, 635/667 nm fluorescence, artefact control for SMM control-protein annotation, profiling panel (AID 1140); conditions: WGA-A647 binding, 635 nm fluorescence, higher = more signal;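 note: score merges 667 nm feature emission with signal to noise over triplicate slides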
[17] = molecular target: Luciferin 4-monooxygenase (Photinus pyralis) (UniProt P08659); test: inhibition of purified Photinus pyralis luciferase – biochemical, luminescence, purified enzyme, 2006 set, primary screen (AID 1141); conditions: purified firefly luciferase, SteadyGlo luminescence, 30 min; higher = more signal, called active from +8 up or from −8 down;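 note: cell-free assay with purified firefly luciferase at 100 ng per well in PBS; test concentration not given here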
Chain of Luciferin 4-monooxygenase (Photinus pyralis) (P08659 whole entry, looked up): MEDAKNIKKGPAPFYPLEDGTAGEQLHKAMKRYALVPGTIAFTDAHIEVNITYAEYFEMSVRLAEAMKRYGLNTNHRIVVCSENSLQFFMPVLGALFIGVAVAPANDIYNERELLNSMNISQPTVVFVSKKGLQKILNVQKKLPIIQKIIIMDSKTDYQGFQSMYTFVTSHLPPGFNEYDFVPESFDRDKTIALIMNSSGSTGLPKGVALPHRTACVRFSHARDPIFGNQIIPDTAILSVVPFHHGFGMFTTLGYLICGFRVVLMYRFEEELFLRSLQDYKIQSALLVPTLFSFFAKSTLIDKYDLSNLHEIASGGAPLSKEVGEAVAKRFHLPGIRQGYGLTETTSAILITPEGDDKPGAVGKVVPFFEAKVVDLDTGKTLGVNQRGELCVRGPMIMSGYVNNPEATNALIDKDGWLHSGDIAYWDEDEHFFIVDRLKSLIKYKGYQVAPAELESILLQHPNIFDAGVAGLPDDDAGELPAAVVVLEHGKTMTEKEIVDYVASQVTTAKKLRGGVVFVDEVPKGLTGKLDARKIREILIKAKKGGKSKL

Chain of Albumin (Bos taurus) (P02769 whole entry, looked up): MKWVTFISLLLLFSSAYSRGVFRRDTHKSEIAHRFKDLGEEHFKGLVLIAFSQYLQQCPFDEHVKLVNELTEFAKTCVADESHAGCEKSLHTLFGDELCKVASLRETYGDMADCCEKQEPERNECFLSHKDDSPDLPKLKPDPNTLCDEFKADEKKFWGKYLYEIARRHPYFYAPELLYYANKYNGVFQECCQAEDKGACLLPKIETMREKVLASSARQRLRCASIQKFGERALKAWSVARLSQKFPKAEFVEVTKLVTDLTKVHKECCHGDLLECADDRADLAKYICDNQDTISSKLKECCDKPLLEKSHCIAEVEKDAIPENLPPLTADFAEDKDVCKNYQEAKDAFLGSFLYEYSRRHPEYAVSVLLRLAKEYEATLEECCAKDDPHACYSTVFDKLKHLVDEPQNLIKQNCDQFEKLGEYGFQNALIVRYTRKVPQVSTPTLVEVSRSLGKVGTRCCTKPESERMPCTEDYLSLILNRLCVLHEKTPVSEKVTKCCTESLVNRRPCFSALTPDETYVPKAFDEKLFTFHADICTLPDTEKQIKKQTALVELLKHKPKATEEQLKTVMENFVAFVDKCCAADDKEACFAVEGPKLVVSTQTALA
Chain of Follistatin (Homo sapiens) (P19883 whole entry, looked up): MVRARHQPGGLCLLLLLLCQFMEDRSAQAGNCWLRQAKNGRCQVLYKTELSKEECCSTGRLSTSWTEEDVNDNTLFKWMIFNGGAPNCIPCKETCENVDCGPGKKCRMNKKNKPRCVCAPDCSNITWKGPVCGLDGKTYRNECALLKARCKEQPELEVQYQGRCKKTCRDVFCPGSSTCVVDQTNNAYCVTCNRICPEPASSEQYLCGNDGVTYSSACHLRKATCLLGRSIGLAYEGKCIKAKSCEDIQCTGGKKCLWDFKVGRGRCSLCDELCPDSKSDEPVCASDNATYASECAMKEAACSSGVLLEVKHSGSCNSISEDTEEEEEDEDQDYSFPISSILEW
Chain of Concanavalin-A (Canavalia ensiformis) (P02866 whole entry, looked up): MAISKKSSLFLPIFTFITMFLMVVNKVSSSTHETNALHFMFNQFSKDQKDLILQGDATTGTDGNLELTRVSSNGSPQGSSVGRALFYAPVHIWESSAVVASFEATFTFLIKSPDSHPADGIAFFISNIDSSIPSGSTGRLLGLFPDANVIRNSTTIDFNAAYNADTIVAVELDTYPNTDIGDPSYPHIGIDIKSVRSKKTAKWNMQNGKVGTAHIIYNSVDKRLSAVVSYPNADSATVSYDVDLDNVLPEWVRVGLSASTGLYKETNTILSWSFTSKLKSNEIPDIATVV
Chain of Fibroblast growth factor 2 (Homo sapiens) (P09038 whole entry, looked up): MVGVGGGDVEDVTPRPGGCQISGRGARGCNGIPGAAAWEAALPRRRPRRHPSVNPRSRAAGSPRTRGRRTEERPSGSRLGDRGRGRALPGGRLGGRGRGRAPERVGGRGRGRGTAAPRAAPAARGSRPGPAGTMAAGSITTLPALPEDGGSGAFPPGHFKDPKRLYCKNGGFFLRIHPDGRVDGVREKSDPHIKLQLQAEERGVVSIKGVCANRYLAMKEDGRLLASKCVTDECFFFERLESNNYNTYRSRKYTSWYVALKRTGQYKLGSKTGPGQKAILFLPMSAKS
Chain of Focal adhesion kinase 1 (Homo sapiens) (Q05397 whole entry, looked up): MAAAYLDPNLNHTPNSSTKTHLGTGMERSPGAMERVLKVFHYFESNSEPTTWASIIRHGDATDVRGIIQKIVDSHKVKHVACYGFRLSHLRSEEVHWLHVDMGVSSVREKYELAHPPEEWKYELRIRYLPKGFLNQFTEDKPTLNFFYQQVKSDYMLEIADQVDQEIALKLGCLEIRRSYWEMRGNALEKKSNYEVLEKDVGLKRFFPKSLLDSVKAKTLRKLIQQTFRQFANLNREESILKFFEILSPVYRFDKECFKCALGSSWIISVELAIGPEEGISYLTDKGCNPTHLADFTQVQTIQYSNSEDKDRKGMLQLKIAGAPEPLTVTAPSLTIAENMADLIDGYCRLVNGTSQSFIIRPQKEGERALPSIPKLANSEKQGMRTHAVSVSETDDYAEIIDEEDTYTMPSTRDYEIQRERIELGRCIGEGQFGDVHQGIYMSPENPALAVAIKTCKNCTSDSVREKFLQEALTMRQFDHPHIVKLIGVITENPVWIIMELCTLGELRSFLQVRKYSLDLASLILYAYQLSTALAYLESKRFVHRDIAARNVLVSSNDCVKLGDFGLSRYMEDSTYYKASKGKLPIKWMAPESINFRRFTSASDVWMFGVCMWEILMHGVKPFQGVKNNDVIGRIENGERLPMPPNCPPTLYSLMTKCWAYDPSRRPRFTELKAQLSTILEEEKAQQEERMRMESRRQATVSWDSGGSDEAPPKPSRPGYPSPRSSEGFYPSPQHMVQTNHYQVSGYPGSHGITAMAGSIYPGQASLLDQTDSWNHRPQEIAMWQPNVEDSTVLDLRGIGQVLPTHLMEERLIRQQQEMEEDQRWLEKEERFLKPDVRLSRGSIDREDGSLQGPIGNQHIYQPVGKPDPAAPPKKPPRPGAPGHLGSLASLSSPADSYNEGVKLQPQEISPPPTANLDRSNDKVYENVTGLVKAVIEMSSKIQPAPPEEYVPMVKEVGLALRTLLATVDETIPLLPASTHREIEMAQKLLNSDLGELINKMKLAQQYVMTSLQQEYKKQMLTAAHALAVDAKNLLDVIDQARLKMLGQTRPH

CCCNC(=O)[C@@]1(C)c2ccccc2C(=O)N(C(C)C)[C@H]1c1ccc(CO)cc1
composite z-score (Albumin (Bos taurus)): -0.598
composite Z-score [1]: -0.305 (inactive)
composite z-score [2]: -0.136
composite z-score [3]: -0.102
composite z-score [4]: 0.673
composite z-score [5]: 1.63
composite z-score [6]: 0.65
composite z-score (Sam68 (KHDRBS1)): -0.347
composite z-score [7]: -0.95
composite z-score [8]: -1.15
composite z-score [9]: -0.853
composite z-score [10]: -0.54
composite z-score [11]: 0.198
composite z-score [12]: -0.879
composite z-score [13]: -0.127
composite z-score [14]: -0.343
z-score [15]: -0.809
composite z-score (Lefty1): -1.38
composite z-score [16]: -0.867
z-score [17]: 0.33 (inactive)

C=CCC(OC(C)=O)[C@@H]1[C@@H](N(Cc2ccc(-c3cccc(C(F)(F)F)c3)o2)C(=O)Cc2ccc(OC)cc2)c2cc(OCCCO)ccc2N1C(=O)Cc1ccc(OC)cc1 (stereo not given in full)
composite z-score (Albumin (Bos taurus)): 0.478
composite Z-score [1]: -0.784 (inactive)
composite z-score [2]: -0.193
composite z-score [3]: -0.193
composite z-score [4]: 0.158
composite z-score [5]: 0.043
composite z-score [6]: -0.39
composite z-score (Sam68 (KHDRBS1)): -0.399
composite z-score [7]: 0.292
composite z-score [8]: -0.947
composite z-score [9]: -0.381
composite z-score [10]: -1.04
composite z-score [11]: -0.127
composite z-score [12]: -1.31
composite z-score [13]: 0.544
composite z-score [14]: 0.283
z-score [15]: 0.212
composite z-score (Lefty1): -0.0334
composite z-score [16]: 0.0267
z-score [17]: 0.781 (inactive)

O=C1C2C=CC(C(O)c3cccc4ccccc34)N(n3cnnc3)C2C(=O)N1Cc1ccccc1 (stereo not given)
composite z-score (Albumin (Bos taurus)): -0.0146
composite Z-score [1]: -0.415 (inactive)
composite z-score [2]: 1.28
composite z-score [3]: 0.747
composite z-score [4]: 0.754
composite z-score [5]: 0.434
composite z-score [6]: 0.544
composite z-score (Sam68 (KHDRBS1)): -0.131
composite z-score [7]: 0.166
composite z-score [8]: 0.0912
composite z-score [9]: 0.968
composite z-score [10]: -0.0247
composite z-score [11]: 0.699
composite z-score [12]: 0.798
composite z-score [13]: 0.355
composite z-score [14]: 0.406
z-score [15]: -0.94
composite z-score (Lefty1): 0.302
composite z-score [16]: 0.872
z-score [17]: 1.06 (inactive)

CN1C(=O)C2C=CC(C(O)c3ccccc3)N(NC(=O)OC(C)(C)C)C2C1=O (stereo not given)
composite z-score (Albumin (Bos taurus)): 0.959
composite Z-score [1]: 0.0333 (inactive)
composite z-score [2]: 0.245
composite z-score [3]: -0.0722
composite z-score [4]: 0.722
composite z-score [5]: 2.05
composite z-score [6]: 0.23
composite z-score (Sam68 (KHDRBS1)): 1.01
composite z-score [7]: -0.33
composite z-score [8]: 0.442
composite z-score [9]: 0.884
composite z-score [10]: 1.12
composite z-score [11]: 0.164
composite z-score [12]: 0.513
composite z-score [13]: -0.0714
composite z-score [14]: -0.27
z-score [15]: -0.165
composite z-score (Lefty1): -0.525
composite z-score [16]: 1.05
z-score [17]: 0.22 (inactive)
